The full list was thinned out, with hits kept by preference.
HT1080 IDH1KD tx – HT-1080 IDH1 knockdown cell toxicity (counter line); Potency, µM (highest dose often 46.1 µM), hits mostly cytotoxic; hit rate 2% among 360,000; AID 686971; HT-1080 IDH1 knockdown viability, ATP luminescence, 48 h
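% activity derives from luminescence (CellTiter-Glo), normalised to DMSO and no-cell wells. HT-1080-IDH1KD cells, 750/well, had 48 h compound exposure at 37 °C.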
TDP1 cell CPT – growth inhibition of DT40 Tdp1-/-;hTDP1 cells with camptothecin (screen for TDP1 inhibitors) | Potency, µM (series often up to 46.2 µM), actives largely listed as inhibitors | hit rate 12% among 420,000 | chicken DT40 Tdp1-/-;hTDP1 cells + 20 nM CPT, ATP luminescence, 48 h; further: nearly all actives have a fitted effect of over 55% in size
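Cell growth measured by CellTiter-Glo luminescence after a minimum 48 h, 37 C compound exposure with 20 nM CPT in Tdp1-knockout DT40 cells stably expressing hTDP1, seeded 400/well; qHTS titration format.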
DT40 TDP1 no CPT – qHTS for Inhibitors of human tyrosyl-DNA phosphodiesterase 1 (TDP1): qHTS in cells in absence of CPT; DT40 Tdp1-/- hTDP1 cells, no CPT, ATP luminescence, 48 h; Potency, µM (titrated, usually from 46.2 µM), hits mostly inhibitors; AID 686978, 2013; hit rate 15% among 420,000; further: nearly all actives have a fitted effect of over 55% in size
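Chicken DT40 Tdp1-/- cells stably complemented with human TDP1 were seeded at 400 cells/well with DMSO in place of 20 nM camptothecin. After compound pinning, cells grew at least 48 hr at 37 °C; viability read by CellTiter-Glo luminescence.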
ALOX12 inh – blocks human arachidonate 12S-lipoxygenase | P18054 | purified 12hLO, xylenol orange hydroperoxide absorbance | Potency, µM (titrated, usually from 108 µM), most hits filed as inhibitors | hit rate 1.1% among 580,000 | AID 1671190
Target sequence (P18054 whole entry, looked up): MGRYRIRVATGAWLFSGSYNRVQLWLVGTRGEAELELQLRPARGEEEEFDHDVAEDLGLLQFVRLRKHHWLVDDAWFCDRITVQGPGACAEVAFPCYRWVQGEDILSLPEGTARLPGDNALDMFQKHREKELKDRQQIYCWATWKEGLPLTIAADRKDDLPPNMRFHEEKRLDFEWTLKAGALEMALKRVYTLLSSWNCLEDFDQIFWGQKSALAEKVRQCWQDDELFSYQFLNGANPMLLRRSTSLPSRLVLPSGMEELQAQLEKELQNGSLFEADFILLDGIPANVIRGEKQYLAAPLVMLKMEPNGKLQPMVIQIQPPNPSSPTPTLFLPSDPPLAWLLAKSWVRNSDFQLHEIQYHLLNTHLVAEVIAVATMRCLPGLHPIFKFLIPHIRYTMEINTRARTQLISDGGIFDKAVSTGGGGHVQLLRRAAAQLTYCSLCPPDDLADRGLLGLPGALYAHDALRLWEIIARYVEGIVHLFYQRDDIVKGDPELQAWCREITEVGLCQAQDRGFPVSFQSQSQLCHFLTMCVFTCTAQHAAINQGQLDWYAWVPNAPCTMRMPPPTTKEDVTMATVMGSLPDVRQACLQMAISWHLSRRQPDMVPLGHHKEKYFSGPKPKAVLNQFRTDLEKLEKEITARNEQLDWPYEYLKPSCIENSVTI
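Purified human 12hLO at 150 nM in 25 mM Hepes, 0.01% Triton X-100, pH 7.0, preincubated 15 min at room temperature with compound. Reaction started with 40 uM arachidonic acid, 30 min at room temperature. Hydroperoxide measured by Fe-xylenol orange, 573/405 nm absorbance ratio.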
HT1080NT lethal – kills 2HG-producing HT-1080-NT fibrosarcoma cells; HT-1080-NT fibrosarcoma viability, CellTiter-Glo ATP luminescence, 48 h; Potency, µM (doses to about 46.1 µM), most hits filed as cytotoxic; hit rate 1.6% among 360,000;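 further: NT is the 2HG producing partner of a matched IDH1 knockdown line; nearly all actives have a fitted effect of over 55% in size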
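Compounds were tested in concentration-response format on HT-1080-NT cells for 48 hours at 37 degrees C. Cell viability came from CellTiter-Glo luminescence; curves were classified by r2, response magnitude and activity.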
IL1B secr inh – inhibitors of inflammasome signaling (IL-1 beta secretion). THP-1 LPS/ATP IL-1B secretion, AlphaLISA, 16 h; active compounds read low. activity change, % at 57.5 µM. hit rate 4.7% among 360,000. AID 743279; in the data active means activity change below about -50%; inconclusive means mostly about -30% to -49%
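THP-1 cells pretreated 1 hr with compounds (up to 57.5 uM final), then stimulated with LPS (250 ng/mL final) plus ATP (1.25 mM final); secreted IL-1B measured by AlphaLISA after 16 hr, decreased signal indicating inhibition.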
A number is an active result; 0 = inactive; ? = inconclusive; - = no result given; ! = not active in a repeat; [ ] = another dose, or the depositor's remark. Unless noted, the call rests on the fitted dose curve; in most records, active means well fitted curve in the direction sought with a large enough effect; inconclusive means small, poorly fitted or top-dose-only effect, or another doubt; inactive means no such curve, though single readings can be large; an effect the other way counts as inactive or inconclusive.

SMILES | HT1080 IDH1KD tx | TDP1 cell CPT | DT40 TDP1 no CPT | ALOX12 inh | HT1080NT lethal | IL1B secr inh
CCN1C=C(Cc2ccc(F)cc2)C2=C(C1)C(c1ccc(F)cc1)C(C#N)=C(N)O2 (stereo not given) | 0[9.24 µM] | ? | 16µM | ? | ? | -103
COc1ccc(Cc2nnc(NC(=O)c3ccc(OC)c(OC)c3)s2)cc1 | 0 | 23µM | 23µM | 0 | 0 | 0
COc1c(CC=C(C)C)c(O)cc2oc(=O)c3c4ccc(O)cc4oc3c12 | 0 | ? | 18µM | - | 0 | 0
COc1ccccc1-c1cncnc1NCc1cccnc1 | - | 0 | 0 | 0 | - | -
C=CCn1c(-c2ccc(S(=O)(=O)N3CCOCC3)cc2)csc1=Nc1ccccc1 | 0 | 6.51µM | 6.51µM | 0 | 0 | ?
COc1ccccc1CCC(=O)N1CCC2(CC1)CC(O)CCO2 (stereo not given) | - | - | - | 0 | - | -
O=C(NC(=S)Nc1ccc(Cc2ccncc2)cc1)c1ccc(F)cc1 | 0 | ? | 16µM | ? | 0 | 0
O=C(c1ccccc1F)N1CCN(c2cnn(-c3cccc(Cl)c3)c(=O)c2Cl)CC1 | 0 | ? | 21µM | 0 | 0 | 0
C[C@H]1[C@@H]2[C@@H](O)[C@H]([C@H](C)C(=O)N3CCCCC3)CC[C@@]2(C)CC[C@@H]1NC(=O)c1cncnc1 | - | - | - | 0 | - | -
COc1ccc(/C=C2\SC(=O)N(CC(=O)NC3C=CS(=O)(=O)C3)C2=O)cc1 (stereo not given) | 0 | ? | ? | 0 | 0 | 0
O=C(Nc1ccccc1)c1cnc2n1CCN(Cc1ccc3c(c1)CCO3)CC2 | - | - | - | 0 | - | -
COc1cc(-c2nnc(SCC(=O)N(C)C3CCCCC3)o2)cc(OC)c1OC | - | 12µM | 5.8µM | 0 | - | -
Cc1ccc(CNC(=O)c2cnn(C)c2-n2cccc2)cn1 | - | - | - | 0 | - | -
S=C(NCCc1ccccc1)N1CCN(Cc2ccc(Cl)c(Cl)c2)CC1 | 0 | 18µM | ? | 0 | 0 | 0
O=C(c1ccncc1)N1N=C(c2ccc(Cl)cc2)CC1c1ccccc1O (stereo not given) | 0 | ? | ? | ? | 0 | ?
CN(C)/C=C1\Oc2ccc3ccccc3c2C1=O | 0 | 0 | 0 | 5.01µM | 0 | 0
N#CCN(C(=O)c1ccccc1)C1CC1 | - | - | - | 0 | - | -
CCOC(=O)c1cc(NCc2ccccc2)ccc1N1CCOCC1 | - | - | - | 0 | - | -
COc1cncc(CN2CCc3ncc(C(=O)Nc4ccccc4)n3CC2)c1 | - | - | - | 0 | - | -
NC(=O)Nc1ccc(Nc2ccccc2)cc1 | 0 | ? | 0 | 0 | 0 | 0
CCCCCC(=O)N/N=C/c1cccnc1 | - | - | - | 0 | - | -
Cc1ccc(C)c(OCCCCN2CCNCC2)c1C | 0 | 14.6µM | 6.51µM | 0 | 0 | 0
CC(=O)Oc1cccc(/C=C2\C=C(c3ccc(C)cc3)OC2=O)c1 | 0 | 18.4µM | ? | ? | 0 | 0
CC[C@@H](C)[C@H](NS(=O)(=O)c1cccc2ccccc12)C(=O)N[C@H](C=O)Cc1c[nH]c2ccccc12 | - | 5.9µM | 5.3µM | ? | - | -
CC1CCC(C(=O)Nc2ccc3ccccc3c2)CC1 (stereo not given) | - | - | - | 0 | - | -
SMILES | HT1080 IDH1KD tx | TDP1 cell CPT | DT40 TDP1 no CPT | ALOX12 inh | HT1080NT lethal | IL1B secr inh
CCOc1ccc(-c2nc(C#N)c(NCc3ccc4c(c3)OCO4)o2)cc1 | 0 | ? | 15µM | 0 | 0 | 0
CN1CCN(C2CN(Cc3cn(Cc4ccc(Cl)cc4)nn3)S(=O)(=O)C2)CC1 (stereo not given) | 0 | 0 | 0 | 28.2µM | 0 | 0
CCOc1ccc(C2CC(=O)NC3=C2C(=O)CCC3)cc1 (stereo not given) | 0 | 0 | 0 | 0 | 0 | 0
CCc1nnc(SCC(=O)Nc2ccccc2Cl)nc1CC | 0 | 16µM! | ? | ? | 0 | 0
CC1=CC(C)(C)[N+](C)(C)c2ccc(C)cc21 | 0 | ? | 18µM | ? | 0 | 0
C[C@H](CO)N1C[C@H](C)[C@@H](CN(C)S(=O)(=O)c2ccccc2)Oc2ccc(NC(=O)CCC(F)(F)F)cc2C1=O | 0 | 20.6µM | 0 | 0 | 0 | 0

Screening results: PubChem, National Center for Advancing Translational Sciences (NCATS)
